About 83,000 compounds went through this panel and 20% of them were active in at least one assay; those are over-represented in the sample as a whole.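 Testing used 96-well plates and a 48-hour single-concentration exposure. Example: -40 means 40% of the starting cells died.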 Unmarked numbers belong to inactive results. Active and inactive are the calls of the source. The calls were made as follows: active = growth percent below 10; inactive = the rest.
Assays:
Assay in all cases: NCI-60 one-dose screen, 48 h (100 = growth as untreated, 0 = no growth, -100 = all killed)
Settings in all cases: 10 µM unless noted
HCT-15 colon = system: HCT-15 colon
HT29 colon = system: HT29 colon
SNB-75 CNS = system: SNB-75 CNS
SNB-19 CNS = system: SNB-19 CNS
U251 CNS = system: U251 CNS
PC-3 prostate = system: PC-3 prostate
SK-MEL-5 melanoma = system: SK-MEL-5 melanoma
UACC-62 melanoma = system: UACC-62 melanoma
LOX IMVI melanoma = system: LOX IMVI melanoma
SK-MEL-28 melanoma = system: SK-MEL-28 melanoma
SK-MEL-2 melanoma = system: SK-MEL-2 melanoma
EKVX NSCLC = system: EKVX NSCLC
SN12C renal = system: SN12C renal
UO-31 renal = system: UO-31 renal
TK-10 renal = system: TK-10 renal
ACHN renal = system: ACHN renal
CAKI-1 renal = system: CAKI-1 renal
A498 renal = system: A498 renal
CCRF-CEM leukemia = system: CCRF-CEM leukemia
MOLT-4 leukemia = system: MOLT-4 leukemia

SMILES | growth (HCT-15 colon) | growth (HT29 colon) | growth (SNB-75 CNS) | growth (SNB-19 CNS) | growth (U251 CNS) | growth (PC-3 prostate) | growth (SK-MEL-5 melanoma) | growth (UACC-62 melanoma) | growth (LOX IMVI melanoma) | growth (SK-MEL-28 melanoma) | growth (SK-MEL-2 melanoma) | growth (EKVX NSCLC) | growth (SN12C renal) | growth (UO-31 renal) | growth (TK-10 renal) | growth (ACHN renal) | growth (CAKI-1 renal) | growth (A498 renal) | growth (CCRF-CEM leukemia) | growth (MOLT-4 leukemia)
Fc1cc2[nH]ncc2c2c3c(c(-c4cn[nH]c4)nc12)CCCC3 | 4.51% (active) | 11% | 3.38% (active) | 8.75% (active) | -1.45% (active) | 7.08% (active) | -69.4% (active) | -48% (active) | 0.769% (active) | 2.87% (active) | -30.7% (active) | 13.1% | 7.63% (active) | -13.7% (active) | 20% | 1.61% (active) | 2.83% (active) | -56.5% (active) | 7.75% (active) | 
CCCCCCCCCN(CCCCCCCCC)C(C)C(=O)c1ccc2cc(Br)c3ccccc3c2c1 (stereo not drawn) | 47.1% | 30.1% | 84.5% | 92% | 70.9% | 75.2% | 88.5% | 92.8% | 63.9% | 109% | 125% | 72.6% | 79.8% | 47.2% | 93.7% | 85.9% | 71.5% | 96.8% | 60.6% | 86%
CCN(CC)c1ccc2cc(NC(=O)OCCNC(=O)CCNC(=O)[C@H](CC(C)C)NC(=O)C(C)(C)NC(=O)C(C)(C)NC(=O)[C@H](CC(C)C)NC(=O)CCNC(=O)C(C)(C)NC(=O)[C@H](CC(C)C)NC(=O)CCNC(=O)[C@@](C)(CC)NC(=O)[C@H](C)NC(=O)CCNC(=O)C(C)(C)NC(=O)[C@H](C)NC(=O)[C@@H]3CCCN3C(=O)[C@@](C)(CC)NC(=O)[C@H](Cc3ccccc3)NC(=O)C3CCCN3C(=O)C(C)(C)NC(=O)C3CCCN3C(=O)C(C)(C)NC(C)=O)c(=O)oc2c1 (stereo partly drawn) | -93.3% (active) | -81.4% (active) | -91.6% (active) | -76.5% (active) | -85.6% (active) | -91.2% (active) | -100% (active) | -76.2% (active) | -85% (active) | -84.1% (active) | -80.4% (active) | -100% (active) | -74.6% (active) | -80.5% (active) | -93.3% (active) | -85.4% (active) | -92.4% (active) | -98.5% (active) | -63.5% (active) | 
O=C(CCNCc1ccccc1)c1ccccc1 | 106% | 106% | 109% | 114% | 101% | 106% | 99% | 97.5% | 105% | 113% | 108% | 104% | 109% | 95.9% | 113% | 107% | 100% | 112% | 116% | 
CC1(C)CC[C@]2(C(N)=O)CC[C@]3(C)C(=CC[C@@H]4[C@@]5(C)C/C(=C/c6cccnc6)C(=O)C(C)(C)[C@@H]5CC[C@]43C)[C@@H]2C1 | -65.6% [100 µM] (active) | -35.6% [100 µM] (active) | -17.6% [100 µM] (active) | -90.1% [100 µM] (active) | -83.2% [100 µM] (active) | -19.6% [100 µM] (active) | -100% [100 µM] (active) | -70.5% [100 µM] (active) | -74.1% [100 µM] (active) | -59.7% [100 µM] (active) | -57.5% [100 µM] (active) | 1.54% [100 µM] (active) | -58.8% [100 µM] (active) | -95.1% [100 µM] (active) | -14.8% [100 µM] (active) | -61.1% [100 µM] (active) | -30.6% [100 µM] (active) | -83.4% [100 µM] (active) | 2.68% [100 µM] (active) | -9.98% [100 µM] (active)
N/C(=N\c1nc2ccccc2[nH]1)NC(=O)Cc1cccc2ccccc12 | 71.7% | 83.5% | 87.5% | 87.6% | 80.6% | 80% | 82.2% | 81.8% | 81.4% | 86.9% | 65.6% | 75.6% | 98.8% | 50.3% | 106% | 88.9% | 82.9% | 80.6% | 86% | 
Cc1cnc(N)nc1OCCNC(=O)c1cccc(-c2ccc(S(=O)(=O)Nc3ccc4c(c3)N(C(=O)C3CC3)CCC4)cc2)c1 | 96.4% | 80.5% | 57.3% | 75.5% | 88.4% | 53.5% | 23.8% | 48.1% | 88.5% | 88.6% | 74.4% | 98.9% | 79.7% | 77.1% | 93.1% | 84.9% | 77.4% | 40.2% | 64.1% | 
CCN(CC)c1cc(N)c(Cc2c(N)cc(N(CC)CC)cc2Cl)c(Cl)c1 | 91.7% | 27.6% | 8.86% (active) | 35.1% | 21.6% | 38.4% | -27.8% (active) | 47.5% | 37.7% | 53.2% | 41.6% | 31.9% | 21.8% | 68.5% | 82.1% | 80.2% | 65.7% | 76.7% |  | 
COC(=O)[C@]12CCC(C)(C)C[C@H]1C1=CC[C@@H]3[C@@]4(C)C/C(=C/c5cccnc5)C(=O)C(C)(C)[C@@H]4CC[C@@]3(C)[C@]1(C)CC2 | 0.973% [100 µM] (active) | -15.9% [100 µM] (active) | -59.8% [100 µM] (active) | -23.1% [100 µM] (active) | -38.2% [100 µM] (active) | -16.3% [100 µM] (active) | -93.9% [100 µM] (active) | -59.4% [100 µM] (active) | -89.5% [100 µM] (active) | -69.5% [100 µM] (active) | -70.3% [100 µM] (active) | -44.8% [100 µM] (active) | -51.4% [100 µM] (active) | -81.6% [100 µM] (active) | -35.9% [100 µM] (active) | -61.1% [100 µM] (active) | -15.4% [100 µM] (active) | -69.8% [100 µM] (active) | 2.85% [100 µM] (active) | -14% [100 µM] (active)
CCOC(=O)C1=C(C(=O)c2ccc(Br)cc2)C(c2ccc(Br)cc2)NC(=S)N1 (stereo not drawn) | 99% | 104% | 93.1% | 100% | 95.8% | 98.1% | 103% | 94.8% | 94% | 105% | 110% | 104% | 98.3% | 76.8% | 130% | 97.6% | 86% | 90.6% | 114% | 114%
CCCCCn1c(C)cc(/C=C\c2ccc3cc(C)ccc3[n+]2C)c1C | -12% (active) | -61.8% (active) | -94.4% (active) | -89.8% (active) | -93.9% (active) | -47.9% (active) | -95.7% (active) | -89.8% (active) | -72.4% (active) | -87.1% (active) | -81.9% (active) | -47.9% (active) | -90.3% (active) | -61.4% (active) | -57.6% (active) | -89.3% (active) | -80.3% (active) | -46% (active) | -13.3% (active) | 7.02% (active)
CCN(CC)CCCCCCNc1cccc2cc(Br)cnc12 | 84.7% | 16.9% | 92.2% | 107% | 81.2% | 54.2% | 94.7% | 113% | 69.3% | 108% | 21.7% | 93.1% | 104% | 61% | 58.7% | 104% | 62.3% | 86.3% | 57% | 9.09% (active)
COc1ccc(-c2c(C)nn3c(NCCN4CCOCC4)cc(C)nc23)cc1OC | 95.1% | 94.4% | 93.2% | 91.4% | 82.2% | 89.7% | 97.2% | 97.6% | 87.5% | 103% | 104% | 83.9% | 100% | 104% | 102% | 106% | 75.2% | 78% | 97.6% | 90.2%
CCOC(=O)Nc1ccc2c(c1)/C(=N\NC(=S)NC)c1ccccc1-2 | 66.7% | 88% | 96.2% | 71.8% | 62% | 81.8% | 73.5% | 71.9% | 67.1% | 82.7% | 101% | 79.7% | 73.8% | 104% | 76.7% | 83.7% | 81.4% | 33.6% | 61.8% | 87.4%
